# In PubChem BioAssay (NCI):
# Values joined by “and” are separate entries in the source; they are usually repeats but may differ in a detail not shown here. Equal entries are not always repeated. This is part of a sample that, as a whole, favours compounds with a hit. Of some 83,000 tested, about 20% had one in any assay.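 Assay: single dose, 48 h. Readout: percent growth (0 = no net growth; negative = cell death). Active: <10.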 Active and inactive are the calls of the source.
# System: MDA-MB-468 breast
# Assay: NCI-60 one-dose screen, 48 h (100 = growth as untreated, 0 = no growth, -100 = all killed)
# Settings: 10 µM unless noted
row,Compound,growth
1,CCN(CC)CCn1c2ccc(OC)cc2c2sc3cc(O)ccc3c(=O)c21,60.3% (inactive)
2,CCCCN(CCCC)CC(O)c1ccc(OCc2ccccc2)c2ccccc12 (stereo not given),114% (inactive)
3,O=C(NCCNc1nccc(-c2c(-c3cccc(O)c3)nc3sccn23)n1)c1ccc(N2CCOCC2)c(C(F)(F)F)c1,50.2% (inactive)
4,CN(C)C(=O)c1ccccc1-n1cnc2ccccc2c1=O,100% (inactive)
5,C=C(C)[C@@H]1CC[C@]2(/C=N/Nc3ccncc3)CC[C@]3(C)[C@H](CC[C@@H]4[C@@]5(C)CCCNC(C)(C)[C@@H]5CC[C@]43C)[C@@H]12,83.7% (inactive)
6,O=C(Nc1ccc(-n2ccc3c(NC(=O)c4ccccc4)nccc32)cc1)c1cccc(C(F)(F)F)c1,16.8% (inactive)
7,CCNCC(=O)Nc1ccc(C(=O)OCC)cc1,111% (inactive)
8,COC1(OC)C2(Cl)CCC1(Cl)C(Cl)=C2Cl,111% (inactive)
9,Cc1ccc(Cl)cc1N1CCN(C(=O)[C@@H]2C[C@@H]2c2ccc(F)cc2)CC1,75.3% (inactive)
10,CC1=NN(c2ccc(S(=O)(=O)O)cc2Cl)C(=O)C1,107% (inactive)
11,CCCCn1cnc(-c2cc(-c3ccccc3)cc(C(F)(F)F)c2)n1,99% (inactive)
12,COC(CC(F)F)c1cn(S(=O)(=O)c2ccc(C)cc2)c2ccccc12 (stereo not given),8.95% (active)
13,COc1ccc(Nc2nc(N)nc3c(=O)[nH]ccc23)cc1,118% (inactive)
14,CC(=O)O[C@H]1CC[C@]2(C)C3=C(C(=O)C[C@H]2C1(C)C)[C@]1(C)CC[C@H]([C@H](C)CCC(=O)O)[C@@]1(C)CC3=O,113% (inactive)
15,C=C1C(=O)O[C@H]2[C@H]1CC/C(COC(=O)NCc1c[nH]c3ccc(F)cc13)=C\CC[C@@]1(C)O[C@@H]21,-58.1% (active)
16,Cn1cc(-c2cnc3ccc(NC(=O)Nc4ccc(F)c(Br)c4)cc3n2)cn1,-6.86% (active)
17,CN1CCCC1=Nc1ccccc1,107% (inactive)
18,CCOCC(O)(c1ccc(Cl)cc1)c1ccc(Cl)cc1,102% (inactive)
19,Cc1cc2c(cc1C)[n+](Cc1ccc3ccccc3n1)cn2Cc1ccc2ccccc2n1,-35.5% (active)
20,C=CCN1C(=O)/C(=C\c2ccc3c(c2)CCC3)SC1=S,116% (inactive)

row,Compound,growth
1,N#CC1=CC2CN(Cc3ccccc3)C1C1C(=O)N(c3ccccc3)C(=O)C21 (stereo not given),93.8% (inactive)
2,CCc1cnc(=S)n(-c2ccccc2)c1,117% (inactive)
3,O=C1/C(=C/c2ccc([N+](=O)[O-])s2)Oc2ccc(Cl)cc21,-36.2% (active)
4,Cc1ccccc1[P+](Cc1ccccc1)(c1ccccc1)c1ccccc1,-14.4% (active)
5,COC1C(O)CC(OC2CC(OC3CC(O[C@@H]4C(=O)c5c(cc6cc(OC7CC(OC8CC(O)C(O)C(C)O8)C(O)C(C)O7)c(C)c(O)c6c5O)CC4[C@H](OC)C(=O)O)OC(C)C3O)OC(C)C2O)OC1C (stereo not given in full),15.8% (inactive)
6,Cc1ccc(S(=O)(=O)c2c(COC(=O)c3cccc(C)c3)c(-c3ccccc3)nn2C)cc1,-83.9% (active)
7,O=C(/C=C/c1sc(Cl)nc1Cl)c1ccc(Br)cc1,63.2% (inactive)
8,CCNC(=O)Oc1ccc(/C(=C(/C)c2ccc(Cl)cc2)c2ccc(OCCN3CCCCCC3)cc2)cc1,4.44% (active)
9,O=C(COc1ccc(/C=C2\C(=O)Nc3ccc(Cl)cc32)cc1)Nc1ccc(Cl)cc1,87.6% (inactive)
10,Cc1ccc(NCSc2ccc(Cl)cc2)cc1,-0.979% (active) and 43.6% (inactive)
11,CC(=O)c1ccc(Nc2nccc(-c3ccc4ccccc4c3)n2)cc1,76.8% (inactive)
12,CCOC(=O)c1cc2c(n1Cc1cccc(OC)c1)-c1oncc1CCC2,11.9% (inactive)
13,O=c1c2cc(Cl)ccc2oc2ccc(OCCCCCN3CCCCC3)cc12,59.9% (inactive)
14,Cc1ccc(NC(=O)c2ccc(CN3CCN(C)CC3)cc2)cc1Nc1nc(-c2cccnc2)cs1,25.5% (inactive)
15,NC1=NC(c2ccccc2OS(=O)(=O)c2ccc(Br)cc2)n2c(nc3ccccc32)N1 (stereo not given),104% (inactive)
16,COc1ccc(/C=C2\COc3ccc(O)c(O)c3C2=O)c(OC)c1OC,7.7% (active)
17,COc1ccc2c(c1)c(-c1nc(-c3cn(C)c4ncccc34)cs1)cn2CCN,16.1% (inactive)
18,CCCC(=O)NC(c1ccc(N(CC)CC)cc1)c1cc(C)c2cccnc2c1O (stereo not given),-16.1% (active)
19,COc1ccc(/C=N\NC(=O)c2ccc3nc(-c4ccc(Cl)cc4)[nH]c3c2)cc1,24.2% (inactive)
20,CCOC(=O)c1sc(Nc2ncccn2)nc1-c1ccccn1,10.4% (inactive)
